Molecules are shown by their SMILES.

Assay [1] relates to Vero E6 infected with SARS-CoV-2. The experiment in a line: morphology score (similarity to uninfected cells); higher = more like uninfected cells. The settings on record: 24 h.
Assay [2] shares this test system. The experiment in a line: SARS-CoV-2 infection rate relative to infected DMSO; higher = more infection, active = 60 or less. The following applies: 24 h.

As to `C/C=C1\[C@H]2C=C(C)C[C@]1(N)c1ccc(=O)[nH]c1C2` [(-)-Huperzine A] (10 µM), the morphology score in assay [1] is -0.118. Moreover, the SARS-CoV-2 infection rate in assay [2] is 108% (inactive).
`O=C(NO)C1(CS(=O)(=O)c2ccc(Oc3ccc(Cl)cc3)cc2)CCOCC1` (10 µM) showed a morphology score in assay [1] of 0.0418. For the same compound, in assay [2], the SARS-CoV-2 infection rate was 98.5% (inactive).
In the same order, the values of `Cc1cccc(Oc2cnc(=O)[nH]c2)c1` [tolimidone] (10 µM) are 0.147 and 106% (inactive).
For `Cn1c(Nc2ccc(C(F)(F)F)cc2)nc2cc(Oc3ccnc(-c4ncc(C(F)(F)F)[nH]4)c3)ccc21` (10 µM), in that order: -0.041 and 100% (inactive).
For `CCn1cnc2c(Nc3cccc(Cl)c3)nc(N[C@@H]3CCCC[C@@H]3N)nc21` (0.833333 µM), in that order: -0.35 and 114% (inactive).
Regarding `CC(=O)Nc1ccc(O)cc1` [paracetamol] (10 µM), the morphology score in assay [1] is -0.0685. Moreover, the SARS-CoV-2 infection rate in assay [2] is 103% (inactive).

These data come from the supplement of paper PMC13380429.
